From PubChem BioAssay (Tox21) come the findings set out here.

Test [1] in a line: qHTS assay to identify small molecule agonists of the sonic hedgehog signaling (Shh) pathway (AID 1259368; calls by dose curve;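 note: NIH/3T3-derived 3T3Gli1-Luc cells carrying a stable Gli1-driven firefly luciferase reporter; series mostly up to about 92 µM; nearly all actives have a fitted effect of over 15% in size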). The gist of the method:
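A Gli1 transcriptional response element controlled firefly luciferase in 3T3Gli1-Luc cells. Compounds and a positive control were added 4 hr after plating, and cells were incubated a further 24 hr at 37 C before luminescence detection.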

Test [2] in a line: qHTS assay to identify small molecule antagonists of the sonic hedgehog signaling (Shh) pathway (AID 1259369; calls by dose curve; note: nearly all actives have a fitted effect of over 45% in size; note: potency is the fitted concentration of half-maximal effect). In short, it runs like this: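 For antagonist detection, the reporter line received test compounds together with conditioned medium, incubated 24hr at 37 C, 5% CO2, then luminescence was recorded following 30min room-temperature luciferase reagent incubation.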
In test [3] the target is Estrogen receptor beta (Homo sapiens) (UniProt Q92731). The test is described as follows: qHTS assay to identify small molecule agonists of the estrogen receptor beta (ER-beta) signaling pathway (AID 1259377; active = well fitted activation curve with a large enough effect in the signal ratio in the repeat runs, not every such curve was filed as active; the % refers to the signal ratio). The gist of the method:
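Read-out: beta-lactamase FRET fluorescence. Cell line: ER-beta-UAS-bla HEK293T in 2% charcoal-stripped FBS. Exposure: 16 hr at 37C. Substrate step: 2 h at room temperature.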

The target is the same in test [4]. Briefly: qHTS assay to identify small molecule antagonists of the estrogen receptor beta (ER-beta) signaling pathway (AID 1259378; active = well fitted inhibition curve with a large enough effect in the signal ratio in the repeat runs, not every such curve was filed as active; the % refers to the signal ratio). In short, it runs like this: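 ER-beta-UAS-bla HEK293T cells in 2% charcoal-stripped FBS medium treated with compound plus 1nM final 17-beta-estradiol for 16 hr at 37C. Beta-lactamase reporter read by FRET substrate fluorescence after 2 hours at room temperature.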

Test [5] can be described thus: qHTS assay to identify small molecule agonists of the androgen receptor (AR) signaling pathway in the presence of an antagonist - cell viability counter screen (AID 1259379).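 Note: MDA-kb2 human breast cancer cells carrying an MMTV luciferase reporter; series mostly up to about 92 µM; nearly all actives have a fitted effect of over 25% in size.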 The gist of the method: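 Seed MDA-kb2 at 3,000 cells/well; incubate 5 hr, 37C, 0% CO2. Add nilutamide to 3.0uM final, then pin compounds at 15 concentrations. Incubate 16 hr. Add CellTiter-Fluor at 15 hr, read fluorescence after 1 hr.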

Test [6] is described as follows: qHTS assay to identify small molecule agonists of the estrogen receptor beta (ER-beta) signaling pathway - cell viability counter screen (AID 1259380). Note: nearly all actives have a fitted effect of over 30% in size. In short, it runs like this:
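CellTiter-Glo read, 30 min RT, same wells as bla assay; cells ER-beta-UAS-bla HEK293T; 16 hr compound, 37C; medium 2% charcoal-stripped FBS.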

Test [7] in a line: qHTS assay to identify small molecule antagonists of the estrogen receptor beta (ER-beta) signaling pathway - cell viability counter screen (AID 1259382). Note: series mostly up to about 92 µM; nearly all actives have a fitted effect of over 55% in size. In short, it runs like this:
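In this multiplexed counter screen, cells were seeded at 2,000 per well in medium with 2% charcoal-stripped FBS and incubated 6 hr before compound and 1nM final E2 were added. Sixteen hours later, ATP-based luminescence reported viability.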

In test [8] the target is Estrogen receptor (Homo sapiens) (UniProt P03372). The test is described as follows: qHTS assay to identify small molecule agonists of the estrogen receptor alpha (ER-alpha) signaling pathway in the presence of an antagonist (AID 1259383; calls by dose curve; note: top concentration of the series differs between compounds; nearly all actives have a fitted effect of over 15% in size). The gist of the method: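 Stably transfected VM7Luc4E2 reporter cells, kept 5 days in charcoal-stripped serum, received ICI-182,780 at 10.0nM final before compound addition. Following 22hr incubation at 37C and 5% CO2, luciferase signal was read by luminescence.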
Sequence of Estrogen receptor (Homo sapiens) (P03372 whole entry, looked up): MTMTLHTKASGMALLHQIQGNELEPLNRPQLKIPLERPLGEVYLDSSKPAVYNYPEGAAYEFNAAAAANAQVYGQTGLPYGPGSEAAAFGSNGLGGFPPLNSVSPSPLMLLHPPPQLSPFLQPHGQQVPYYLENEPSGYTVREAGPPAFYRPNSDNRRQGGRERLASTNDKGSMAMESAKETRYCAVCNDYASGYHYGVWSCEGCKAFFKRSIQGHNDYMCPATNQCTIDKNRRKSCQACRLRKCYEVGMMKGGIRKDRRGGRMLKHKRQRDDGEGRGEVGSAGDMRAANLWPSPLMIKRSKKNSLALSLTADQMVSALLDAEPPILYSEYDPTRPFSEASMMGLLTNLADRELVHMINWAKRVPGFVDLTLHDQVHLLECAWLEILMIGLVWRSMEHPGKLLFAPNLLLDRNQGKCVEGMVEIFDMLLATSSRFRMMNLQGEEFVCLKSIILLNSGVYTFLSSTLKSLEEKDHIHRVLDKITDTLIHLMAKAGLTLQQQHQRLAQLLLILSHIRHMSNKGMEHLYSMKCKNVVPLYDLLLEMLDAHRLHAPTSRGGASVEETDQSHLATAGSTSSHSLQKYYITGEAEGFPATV

For test [9], the target named is Thyrotropin receptor (Homo sapiens) (UniProt P16473). The test is described as follows: qHTS assay to identify small molecule antagonists of the thyroid stimulating hormone receptor (TSHR) signaling pathway (AID 1259385; calls by dose curve; note: nearly all actives have a fitted effect of over 20% in size). The gist of the method:
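TSHR-HEK293 cells (800/well) plated 18 h, then compounds with Ro20-1724 and TSH at 1.5 ng/mL final, 30 min at room temperature. cAMP quantified by HTRF (cAMP-d2/anti-cAMP-cryptate, 1 h); 15 concentrations in triplicate.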

Test [10] in a line: qHTS assay to identify small molecule agonists of the estrogen receptor alpha (ER-alpha) signaling pathway in the presence of an antagonist - cell viability counter screen (AID 1259386).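 Note: series mostly up to about 92 µM; cells exposed to compounds for 22 h at 37 °C before the viability read; nearly all actives have a fitted effect of over 30% in size.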 The gist of the method:
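Viability counter screen using VM7Luc4E2 (full-length ER-alpha, four ERE-luciferase). The cells were treated with compounds alongside ICI-182,780 10.0nM for 22hr, and live-cell protease fluorescence was quantified with CellTiter-Fluor.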

Test [11] addresses Progesterone receptor (Homo sapiens) (UniProt P06401). Briefly: qHTS assay to identify small molecule agonists of the progesterone receptor (PR) signaling pathway (AID 1346784; calls by dose curve; note: nearly all actives have a fitted effect of over 30% in size). In short, it runs like this:
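Compounds were tested for PR agonism in HEK 293T cells bearing a beta-lactamase gene under UAS control. Treatment lasted 16 hr at 37C; signal came from fluorescence of a FRET substrate.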

The target is the same in test [12]. Briefly: qHTS assay to identify small molecule antagonists of the progesterone receptor (PR) signaling pathway (AID 1346795; active = well fitted inhibition curve with a large enough effect in the signal ratio in the repeat runs, not every such curve was filed as active; the % refers to the signal ratio). The gist of the method:
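In HEK293T cells bearing the PR-UAS-bla reporter, compound effects on promegestone-driven (1 nM) beta-lactamase expression are assessed after 16 hr using a fluorescent FRET substrate incubated 2 hr at room temperature.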

The nature of test [13]: qHTS assay to identify small molecule antagonists of the progesterone receptor (PR) signaling pathway - cell viability counter screen (AID 1346798). Note: series mostly up to about 92 µM; nearly all actives have a fitted effect of over 50% in size. In short, it runs like this: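 Following a 4 hr attachment, PR-UAS-bla HEK293T cells in charcoal-stripped FBS medium were exposed to compounds with R5020 for 16 hr; CellTiter-Glo was added and luminescence read after 30 min at room temperature.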

Test [14] in a line: qHTS assay to identify small molecule agonists of the progesterone receptor (PR) signaling pathway - cell viability counter screen (AID 1346799; calls by dose curve; note: nearly all actives have a fitted effect of over 45% in size). In short, it runs like this:
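Here, 3,000 PR-UAS-bla HEK293T cells per well were treated with compounds for 16 hr after a 6 hr preincubation at 37C and 5% CO2; cell viability is the CellTiter-Glo luminescence signal.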

A short description of test [15]: qHTS assay to identify small molecule antagonists of the TGF-beta/Smad signaling pathway - cell viability counter screen (AID 1346824). Note: nearly all actives have a fitted effect of over 50% in size. In short, it runs like this: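 SBE-bla HEK 293T cells, incubated overnight, then compound plus 0.25 ng/mL TGF-beta1 (stock added) for 5 hr at 37 C. Viability was read in the same wells by CellTiter-Glo luminescence after 30 min at room temperature.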

Test [16] is described as follows: qHTS assay to identify small molecule agonists of the TGF-beta/Smad signaling pathway - cell viability counter screen (AID 1346829). Note: top concentration of the series differs between compounds; nearly all actives have a fitted effect of over 45% in size. The gist of the method:
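Here the cytotoxicity of library compounds is measured in SBE-bla HEK 293T cells treated for 5 hr, using CellTiter-Glo added to wells already read for the beta-lactamase reporter.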

Test [17] in a line: qHTS assay to identify small molecule agonists of the TGF-beta/Smad signaling pathway (AID 1346859; active = well fitted activation curve with a large enough effect in the signal ratio in the repeat runs, not every such curve was filed as active; the % refers to the signal ratio; note: series mostly up to about 77 µM). In short, it runs like this:
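Each well held 4,000 SBE-bla HEK 293T cells incubated overnight before compound addition; 5 hr later the cleavable FRET substrate went on for 2 hr at room temperature, and fluorescence was read at two emissions.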

Test [18] has as its target Androgen receptor (Homo sapiens) (UniProt P10275). Briefly: qHTS assay to identify small molecule agonists of the androgen receptor (AR) signaling pathway in the presence of an antagonist (AID 1259381; calls by dose curve; note: nearly all actives have a fitted effect of over 15% in size). In short, it runs like this:
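Test compounds at 15 concentrations were incubated for 16hr with MDA-kb2 reporter cells in presence of 3.0uM nilutamide (final). Signal: ONE-Glo luciferase luminescence.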

A short description of test [19]: qHTS assay to identify small molecule agonists or antagonists of the thyroid stimulating hormone receptor (TSHR) signaling pathway - wild type cell line counter screen (AID 1259384; calls by dose curve). In short, it runs like this: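 Wild-type Hek293 cells, 800/well, 18 h at 37C, then compound with Ro20-1724 for 30 min RT. cAMP by HTRF (cAMP-d2/anti-cAMP cryptate), 1 h RT, fluorescence read. 15 concentrations, triplicates.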

For test [20], the target named is Thyrotropin-releasing hormone receptor (Homo sapiens) (UniProt P34981). Briefly: qHTS assay to identify small molecule antagonists of the thyrotropin-releasing hormone receptor (TRHR) signaling pathway (AID 1346877; active = well fitted inhibition curve with a large enough effect in the repeat runs, not every such curve was filed as active; note: series mostly up to about 51 µM). The gist of the method:
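Following an 18 h incubation at 37 °C and a 2 h calcium dye load, TRHR-HEK293 cells were exposed to compound (5 min, room temperature) and challenged with TRH, 1 nM final.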

Results filed as inconclusive are left out. Where a structure was tested more than once in an assay, its records may differ in their call. Calls of active or inactive are those of the source. Unless noted, calls come from the whole dose curve; as a rule, active = well fitted curve in the direction sought with a large enough effect in the repeat runs; inconclusive = weak or mixed curves; inactive = no such curve, though single readings can be large; an effect the other way counts as inactive or inconclusive.

Sequence of Thyrotropin-releasing hormone receptor (Homo sapiens) (P34981 whole entry, looked up): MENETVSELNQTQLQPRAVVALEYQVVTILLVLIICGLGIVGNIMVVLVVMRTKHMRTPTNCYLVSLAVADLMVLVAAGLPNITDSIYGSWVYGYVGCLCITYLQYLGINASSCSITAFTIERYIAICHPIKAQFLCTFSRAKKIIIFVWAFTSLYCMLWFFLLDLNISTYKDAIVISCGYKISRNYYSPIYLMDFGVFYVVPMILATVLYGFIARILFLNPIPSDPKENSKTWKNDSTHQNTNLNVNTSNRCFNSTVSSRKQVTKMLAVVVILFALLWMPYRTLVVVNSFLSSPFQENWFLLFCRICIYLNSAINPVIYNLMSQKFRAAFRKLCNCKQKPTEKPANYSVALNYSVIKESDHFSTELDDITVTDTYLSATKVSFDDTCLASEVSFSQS
Sequence of Progesterone receptor (Homo sapiens) (P06401 whole entry, looked up): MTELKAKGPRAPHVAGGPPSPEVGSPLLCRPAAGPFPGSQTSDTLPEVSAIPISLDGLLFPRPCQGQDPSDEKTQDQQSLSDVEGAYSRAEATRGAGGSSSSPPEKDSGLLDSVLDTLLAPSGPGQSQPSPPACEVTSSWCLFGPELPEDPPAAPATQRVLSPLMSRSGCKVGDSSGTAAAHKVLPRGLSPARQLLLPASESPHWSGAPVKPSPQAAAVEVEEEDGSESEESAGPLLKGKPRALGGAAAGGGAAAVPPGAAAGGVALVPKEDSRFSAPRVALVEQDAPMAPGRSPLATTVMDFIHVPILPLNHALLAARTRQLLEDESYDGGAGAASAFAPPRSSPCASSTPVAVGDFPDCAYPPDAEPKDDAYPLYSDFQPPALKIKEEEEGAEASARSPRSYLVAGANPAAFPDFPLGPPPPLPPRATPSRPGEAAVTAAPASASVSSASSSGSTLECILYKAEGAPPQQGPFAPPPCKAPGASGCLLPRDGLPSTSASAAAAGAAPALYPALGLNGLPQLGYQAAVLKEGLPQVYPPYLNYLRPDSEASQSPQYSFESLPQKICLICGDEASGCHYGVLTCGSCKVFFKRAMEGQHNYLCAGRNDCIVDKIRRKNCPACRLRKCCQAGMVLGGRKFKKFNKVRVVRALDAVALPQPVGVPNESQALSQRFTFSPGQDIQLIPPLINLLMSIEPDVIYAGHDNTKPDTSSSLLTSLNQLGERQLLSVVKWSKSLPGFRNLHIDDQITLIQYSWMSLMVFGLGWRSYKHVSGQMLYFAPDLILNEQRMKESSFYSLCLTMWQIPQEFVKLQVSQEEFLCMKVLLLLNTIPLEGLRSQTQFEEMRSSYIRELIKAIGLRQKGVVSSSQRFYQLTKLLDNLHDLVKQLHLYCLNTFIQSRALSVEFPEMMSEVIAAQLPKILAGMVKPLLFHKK
Sequence of Thyrotropin receptor (Homo sapiens) (P16473 whole entry, looked up): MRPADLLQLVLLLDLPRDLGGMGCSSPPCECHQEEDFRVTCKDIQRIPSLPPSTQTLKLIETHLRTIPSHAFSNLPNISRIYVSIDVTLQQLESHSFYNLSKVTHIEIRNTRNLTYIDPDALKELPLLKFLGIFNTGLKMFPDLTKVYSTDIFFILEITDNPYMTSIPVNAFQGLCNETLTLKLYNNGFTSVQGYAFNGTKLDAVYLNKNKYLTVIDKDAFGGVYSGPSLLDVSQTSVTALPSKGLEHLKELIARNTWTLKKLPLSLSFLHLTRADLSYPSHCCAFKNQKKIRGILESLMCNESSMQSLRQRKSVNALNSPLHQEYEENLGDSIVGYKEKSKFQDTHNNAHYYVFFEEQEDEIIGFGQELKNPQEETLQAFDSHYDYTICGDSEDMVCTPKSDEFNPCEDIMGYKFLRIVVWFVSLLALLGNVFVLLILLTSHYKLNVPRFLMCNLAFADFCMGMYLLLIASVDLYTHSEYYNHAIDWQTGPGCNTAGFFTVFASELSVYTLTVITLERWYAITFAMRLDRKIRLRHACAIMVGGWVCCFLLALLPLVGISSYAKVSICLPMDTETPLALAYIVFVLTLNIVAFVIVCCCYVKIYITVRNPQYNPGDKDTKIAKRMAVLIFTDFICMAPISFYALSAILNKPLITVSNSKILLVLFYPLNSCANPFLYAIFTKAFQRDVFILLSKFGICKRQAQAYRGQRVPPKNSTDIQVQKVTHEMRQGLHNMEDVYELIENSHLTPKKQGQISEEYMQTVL
Sequence of Estrogen receptor beta (Homo sapiens) (Q92731 whole entry, looked up): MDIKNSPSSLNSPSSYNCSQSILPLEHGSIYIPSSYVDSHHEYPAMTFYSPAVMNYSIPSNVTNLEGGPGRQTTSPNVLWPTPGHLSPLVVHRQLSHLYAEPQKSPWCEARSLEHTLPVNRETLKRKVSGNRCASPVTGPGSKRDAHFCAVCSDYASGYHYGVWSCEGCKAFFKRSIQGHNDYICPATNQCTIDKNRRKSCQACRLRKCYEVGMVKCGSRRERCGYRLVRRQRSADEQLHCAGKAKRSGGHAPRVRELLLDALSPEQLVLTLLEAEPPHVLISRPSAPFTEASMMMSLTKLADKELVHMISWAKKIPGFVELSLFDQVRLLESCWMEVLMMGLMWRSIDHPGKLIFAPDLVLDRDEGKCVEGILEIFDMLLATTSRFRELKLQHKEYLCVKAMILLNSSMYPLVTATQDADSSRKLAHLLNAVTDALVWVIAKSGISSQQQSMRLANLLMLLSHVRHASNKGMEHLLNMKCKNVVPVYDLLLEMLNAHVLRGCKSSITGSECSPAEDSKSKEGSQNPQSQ
Sequence of Androgen receptor (Homo sapiens) (P10275 whole entry, looked up): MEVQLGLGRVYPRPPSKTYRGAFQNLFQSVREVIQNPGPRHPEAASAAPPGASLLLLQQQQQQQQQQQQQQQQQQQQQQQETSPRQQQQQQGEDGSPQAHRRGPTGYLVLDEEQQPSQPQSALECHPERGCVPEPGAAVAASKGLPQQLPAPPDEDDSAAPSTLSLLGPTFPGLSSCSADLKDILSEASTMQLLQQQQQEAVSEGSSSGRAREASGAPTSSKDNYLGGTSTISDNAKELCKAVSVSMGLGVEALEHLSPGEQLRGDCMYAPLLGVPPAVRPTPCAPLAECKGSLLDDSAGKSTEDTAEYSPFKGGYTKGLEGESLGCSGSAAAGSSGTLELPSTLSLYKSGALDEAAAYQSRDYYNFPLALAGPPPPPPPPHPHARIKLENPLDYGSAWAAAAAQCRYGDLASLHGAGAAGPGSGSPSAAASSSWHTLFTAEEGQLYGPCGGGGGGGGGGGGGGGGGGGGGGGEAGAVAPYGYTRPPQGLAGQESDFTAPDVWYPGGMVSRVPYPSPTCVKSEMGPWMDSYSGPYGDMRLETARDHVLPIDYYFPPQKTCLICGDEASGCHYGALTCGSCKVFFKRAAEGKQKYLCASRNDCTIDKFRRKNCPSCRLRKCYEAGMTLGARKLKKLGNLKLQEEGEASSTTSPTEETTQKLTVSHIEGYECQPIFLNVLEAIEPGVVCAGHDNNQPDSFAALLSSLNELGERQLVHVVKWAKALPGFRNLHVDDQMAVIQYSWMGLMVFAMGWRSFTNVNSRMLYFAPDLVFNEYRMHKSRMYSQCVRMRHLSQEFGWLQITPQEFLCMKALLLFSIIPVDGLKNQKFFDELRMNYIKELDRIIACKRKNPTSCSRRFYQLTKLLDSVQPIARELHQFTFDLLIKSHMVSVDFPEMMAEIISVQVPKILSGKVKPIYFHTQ

`CC(=O)OCc1ccco1`: the result in [1], in test [7], in [9], in [13], in [14] and in test [15] was inactive. The molecule was called inactive in [16] and in test [17]. Further, the Potency in test [2] was 1.53 µM (active) and inactive. Further, the Potency entry in test [3], in test [4], in [5], in test [6], in [8] and in [10] was “inactive” in each case. Also, the Potency result in [11] and in [12] was “inactive” throughout.
As to `CCCCCCCCCCCCCCCC(=O)OC(C)C`, the outcome in test [1], in [7], in test [13], in test [14], in test [15] and in [16] was inactive. In [17], the result was inactive. Besides, the Potency result in [2], in test [3], in test [4], in test [5], in [6] and in test [10] was “inactive” in each case. For the same molecule, the Potency result in test [11] and in test [12] was “inactive” each time.
As to `COc1ccccc1OCC(O)CO` (stereo not given), the call in test [1], in [7], in test [19], in test [9], in [13] and in test [14] was inactive. Moreover, the result in test [15], in test [16] and in test [17] was inactive. Further, the Potency result in test [2], in [3], in [4], in test [5], in [6] and in test [18] was “inactive” each time. Moreover, the Potency entry in test [10], in [11] and in test [12] was “inactive” each time.
On to `COCCOC(=O)c1ccccc1C(=O)OCCOC`, for which the molecule was classed as inactive in test [1], in test [7], in test [19], in test [9], in [13] and in test [14]. Moreover, the molecule was classed as inactive in test [15], in test [16] and in test [17]. The Potency entry in test [2], in [3], in test [4], in [5], in test [6] and in [10] was “inactive” in each case. Moreover, the Potency entry in test [11] and in test [12] was “inactive” in each case.
With `CC(=O)OC1CC(C)OC(C)O1` (stereo not given), the molecule was classed as inactive in test [1], in test [7], in test [13], in test [14], in test [15] and in test [16]. Besides, the call in [17] and in [20] was inactive. Moreover, the Potency entry in test [2], in test [3], in test [4], in test [5], in test [6] and in [10] was “inactive” throughout. Further, the Potency result in test [11] and in test [12] was “inactive” throughout.
Turning to `CCc1ccccc1CC`, the result in test [1], in [7], in [9], in test [13], in [14] and in test [15] was inactive. Moreover, the molecule was called inactive in test [16], in test [17] and in [20]. For the same molecule, the Potency result in test [2], in test [3], in test [4], in [5], in [6] and in test [8] was “inactive” throughout. For the same molecule, the Potency result in [10], in test [11] and in test [12] was “inactive” throughout.
Take `C=C(C)[C@H]1CC=C(C)C(=O)C1`: the molecule was classed as inactive in test [1], in test [7], in test [19], in [9], in test [13] and in test [14]. In addition, the molecule was classed as inactive in [15], in [16] and in test [17]. Further, the Potency result in test [2], in test [3], in test [4], in test [6], in test [10] and in [11] was “inactive” each time. Further, the Potency result in test [12] is “inactive”.
Take `c1ccc2c(c1)Cc1ccccc1-2`: the molecule was classed as inactive in [1], in test [7], in test [19], in [9], in test [13] and in test [14]. Also, the molecule was classed as inactive in test [15], in test [16] and in [17]. Moreover, the Potency entry in test [2], in test [3], in [4], in [5], in test [6] and in test [8] was “inactive” throughout. In addition, the Potency result in test [10], in test [11] and in test [12] was “inactive” throughout.
